# MRP1 act: activators of MRP-1 | 140,000 compounds, 0.61% hits | viability increase, % at 10 µM | H69AR cells + doxorubicin, viability rescue, CellTiter-Glo | AID 799;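 active means viability gain under doxorubicin at or above a set limit, the compound median plus 3 SD, cut at about 4.7% in these data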;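 further: MRP-1 overexpressing cells given doxorubicin 25 µM after compound pretreatment; 18-22 h compound pretreatment then 72 h with doxorubicin before readout; 0% = doxorubicin-only wells and 100% = vehicle-treated cells without doxorubicin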
# MRP reversal: MRP-mediated drug resistance reversal; H69AR cells + 2 uM doxorubicin, CellTiter-Glo, 72 h; differential viability (reversal), % at 10 µM; 85,000 compounds, 0.04% hits;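 active means viability drop by adding the cancer drug above about 55%, with treated viability meeting a 40% cutoff, limit read from the data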;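 further: viability without doxorubicin minus viability with 2 µM doxorubicin for each compound; larger differential means the compound sensitizes cells more to doxorubicin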
# Cav3 T inh: blocks human Cav3.2 T-type calcium channel; Cav3.2-expressing cells, Fluo-4 calcium fluorescence FDSS; active compounds read low; B-score at 10 µM; 100,000 compounds, 4% hits; AID 449739;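 active means single-dose well whose peak fluorescence ratio is a statistical outlier from its plate by either plate-standardised score or position-corrected B-score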
# PTK2B oligo ant: Pyk2 (human) oligomerization antagonism; Q14289; Q293 cells, Pyk2 FERM NanoBiT luminescence; active compounds read low; z-score (the deposit names both 25 µM and 10 µM); 99,000 compounds, 0.83% hits; AID 1347419;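 active means Z-score of -3 or lower, scaled per plate to the spread of control and sample wells; inactive means z-score above -3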;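 further: negative z-score means lost luminescence so less FERM oligomerization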
# Target sequence (Q14289 whole entry, looked up): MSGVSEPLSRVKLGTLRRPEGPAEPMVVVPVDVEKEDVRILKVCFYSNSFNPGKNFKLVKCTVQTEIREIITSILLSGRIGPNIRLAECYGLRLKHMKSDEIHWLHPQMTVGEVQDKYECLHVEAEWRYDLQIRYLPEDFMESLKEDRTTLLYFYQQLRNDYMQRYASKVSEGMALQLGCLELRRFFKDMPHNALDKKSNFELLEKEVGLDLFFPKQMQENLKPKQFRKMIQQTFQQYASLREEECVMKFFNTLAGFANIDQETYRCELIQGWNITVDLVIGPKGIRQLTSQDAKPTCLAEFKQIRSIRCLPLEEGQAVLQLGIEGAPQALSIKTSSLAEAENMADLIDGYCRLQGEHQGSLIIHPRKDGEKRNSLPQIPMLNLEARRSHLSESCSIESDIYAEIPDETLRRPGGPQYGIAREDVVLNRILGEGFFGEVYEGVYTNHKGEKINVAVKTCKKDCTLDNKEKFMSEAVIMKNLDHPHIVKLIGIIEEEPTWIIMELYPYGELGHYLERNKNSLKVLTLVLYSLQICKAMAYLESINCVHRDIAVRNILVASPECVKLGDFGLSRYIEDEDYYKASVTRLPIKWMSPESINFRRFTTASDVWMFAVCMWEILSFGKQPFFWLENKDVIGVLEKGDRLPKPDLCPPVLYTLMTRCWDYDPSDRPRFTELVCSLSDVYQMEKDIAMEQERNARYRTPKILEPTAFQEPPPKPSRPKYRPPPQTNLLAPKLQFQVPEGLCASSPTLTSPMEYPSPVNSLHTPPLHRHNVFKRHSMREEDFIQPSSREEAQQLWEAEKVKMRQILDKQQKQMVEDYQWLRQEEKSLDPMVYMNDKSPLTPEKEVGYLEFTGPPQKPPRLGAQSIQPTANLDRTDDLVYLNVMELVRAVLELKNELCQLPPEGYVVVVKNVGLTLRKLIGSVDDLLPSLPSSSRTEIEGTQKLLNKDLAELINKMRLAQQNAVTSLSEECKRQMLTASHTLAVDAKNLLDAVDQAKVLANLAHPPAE
# Mac1 fbg inh: blocks human CD11b/CD18 adhesion to fibrinogen; K562 CD11b/CD18 adhesion to fibrinogen, ATPlite luminescence; Mn2+ added to activate the integrin; inhibition, % at 10 µM; 93,000 compounds, 0.54% hits; AID 1497;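 active means primary inhibition of 50% or more at 10 µM, then 40% or more on retest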
# CD11b adhes enh: CD11b/CD18-fibrinogen binding enhancement; P05107+P11215; K562 CD11b/CD18 adhesion to fibrinogen, ATPlite luminescence; activation, % at 10 µM; 93,000 compounds, 0.07% hits;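 active means 10 µM primary screen giving 50% or more activity, confirmed by 40% or more on retest at that dose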
# * hit, by the source's call; nt = no result given. Hits are enriched below; roughly 4.1% of the tested compounds scored in any of these assays.
SMILES,MRP1 act,MRP reversal,Cav3 T inh,PTK2B oligo ant,Mac1 fbg inh,CD11b adhes enh
O=C(Cn1ncc2c3ccccc3n(Cc3ccccc3)c2c1=O)N1CCC2(CC1)OCCO2,-0.8,7.6,-10.8*,nt,29.8,1.5
Cc1noc(C)c1C(=O)N1CCC2(CC1)OCCO2,-1.8,-2.3,0.549,-0.21,-55.2,1.0
C[N+]1(CCC(C(N)=O)(c2ccccc2)c2ccccc2)CCCCC1,nt,nt,2.69,nt,nt,nt
C=CCn1c(O)c(C(C)=NCCO)c(=O)[nH]c1=O,-1.4,nt,0.0387,0.33,26.4,-4.3
COc1cccc(-n2c(O)c(C=Nc3c(C)n(C)n(-c4ccccc4)c3=O)c(=O)[nH]c2=O)c1,-1.9,nt,nt,nt,nt,nt
CCC(C)NC(=O)c1c(N)n(CC2CCCO2)c2nc3ccccc3nc12 (stereo unspecified),-3.1,0.1,-8.71*,-0.19,-8.6,-0.2
CC(C)(C)OC(=O)c1c(N)n(Cc2ccco2)c2nc3ccccc3nc12,-3.5,1.3,-5.32*,0.69,5.0,0.5
O=C1NC(=O)N(Cc2ccccc2Cl)C(=O)/C1=C/N1CCOCC1,2.8,-4.3,0.21,0.83,-0.7,0.3
CCc1ccc(C(=O)C23CN4CN(CN(C4)C2)C3)cc1,-0.9,6.2,0.917,0.23,nt,nt
COc1ccc(C)cc1NC(=O)c1c(C)nn(Cc2ccccc2)c1Cl,4.8*,nt,nt,nt,5.7,6.5
CCN(CCCl)Cc1ccccc1Br,nt,nt,-5.08*,nt,nt,nt
CCCCCCn1c(O)c(C=NC2CCN(Cc3ccccc3)CC2)c(=O)[nH]c1=O,0.0,-2.6,-3.31*,0.26,49.6,-3.5
COCCNC(=O)c1c(N)n(Cc2ccco2)c2nc3ccccc3nc12,-3.9,-25.4,-1.57,0.95,13.7,1.0
CC(C)CCNC(=O)c1c(N)n(CC2CCCO2)c2nc3ccccc3nc12 (stereo unspecified),-3.8,nt,-4.2*,-1.18,-25.5,-0.5
O=c1cc(C(F)(F)F)c2cc3c4c(c2o1)CCCN4CCC3,-1.8,1.6,-7.83*,-0.5,-19.7,13.2
CCC(C)(C)n1nnnc1CN1CCC(n2c(C)nc3cc(C(F)(F)F)ccc32)CC1,-3.6,-4.1,4.03*,1.93,nt,nt
c1ccc2c(c1)[nH]c1cnccc12,-1.6,-2.8,-0.0758,nt,nt,nt
CCN1CCN(C(c2cccs2)C(C)NC(=O)Oc2ccccc2)CC1 (stereo unspecified),nt,nt,1.1,nt,nt,nt
CCC(C)NC(=O)c1c(N)n(CCCOC)c2nc3ccccc3nc12 (stereo unspecified),-4.1,-32.0,-1.51,-0.66,-10.1,4.9
CN(C)C1(c2nnnn2CCOC(=O)Nc2ccc(Cl)cc2)CCCCC1,-0.6,-18.2,-2.96*,0.41,19.9,5.6
C=C(C)[C@@]12OC3(c4ccccc4)O[C@@H]1C1[C@@H]4O[C@]4(CO)[C@@H](O)[C@]4(O)C(=O)C(C)=C[C@H]4[C@@]1(O3)[C@H](C)[C@H]2OC(=O)/C=C/C=C/c1ccccc1 (stereo partly specified),nt,nt,-4.42*,nt,nt,nt
COC(=O)C1=C(c2cc3ccccc3o2)C[C@@H]2CC[C@H]1N2C(=O)NCc1cccc2ccccc12,nt,nt,-3.62*,nt,nt,nt
O=C(Cn1ncc2c3ccccc3n(Cc3ccccc3F)c2c1=O)N1CCC2(CC1)OCCO2,-2.6,-0.9,-8.58*,-0.78,0.5,-3.6
O=C(Cn1cc(C(=O)c2ccccc2F)c2ccccc21)NCc1ccco1,-2.5,22.8,-0.298,-3.23*,-30.0,1.9
Cc1c2cnn(CC(=O)N3CCC4(CC3)OCCO4)c(=O)c2c(C)n1Cc1ccc(F)cc1,-4.0,nt,0.588,3.02,2.0,-5.4
SMILES,MRP1 act,MRP reversal,Cav3 T inh,PTK2B oligo ant,Mac1 fbg inh,CD11b adhes enh
O=C1NC(=O)N(C2CCCCC2)C(=O)C1C1c2ccccc2C(=O)N1Cc1ccccc1 (stereo unspecified),-1.2,nt,nt,0,-0.9,4.2
CCC(C)n1c(O)c(/C=N/NC(=O)c2ccncc2)c(=O)[nH]c1=S (stereo unspecified),0.5,nt,nt,nt,nt,nt
Cc1cc2c(C(F)(F)F)cc(=O)oc2c2c1NCCC2,0.5,0.9,-8.32*,0.38,nt,nt
CN1C(=O)C(Cc2c[nH]c3ccccc23)C(=O)N(C)C1=O,-1.9,-18.0,nt,nt,0.0,2.2
CC/C(=C\C=C\[C@@H]1C=C[C@@H]2CCC[C@H]2[C@@H]1C(=O)c1ccc[nH]1)[C@@H]1O[C@@H]([C@@H](C)C(=O)O)CC[C@@H]1C,-4.2,3.9,-8.53*,nt,nt,nt
Cc1c2ccncc2c(C)c2c1[nH]c1ccccc12,-3.8,nt,-4.4*,nt,nt,nt

# Screening data: PubChem BioAssay, several laboratories
